# Measurements reported in PubChem BioAssay.
# Molecular target: Pro-neuregulin-1, membrane-bound isoform (Homo sapiens) (UniProt Q02297)
# Experiment: NRG1 binders on small-molecule microarrays, primary screen, psychiatric disease protein project, biochemical, small-molecule microarray, fluorescence 635/667 (AID 1075);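 further: score combines 667 nm spot fluorescence with signal to noise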
# Conditions: NRG1 binding, 635 nm fluorescence, higher = more signal
# Pro-neuregulin-1, membrane-bound isoform (Homo sapiens), sequence (Q02297 whole entry, looked up, canonical isoform): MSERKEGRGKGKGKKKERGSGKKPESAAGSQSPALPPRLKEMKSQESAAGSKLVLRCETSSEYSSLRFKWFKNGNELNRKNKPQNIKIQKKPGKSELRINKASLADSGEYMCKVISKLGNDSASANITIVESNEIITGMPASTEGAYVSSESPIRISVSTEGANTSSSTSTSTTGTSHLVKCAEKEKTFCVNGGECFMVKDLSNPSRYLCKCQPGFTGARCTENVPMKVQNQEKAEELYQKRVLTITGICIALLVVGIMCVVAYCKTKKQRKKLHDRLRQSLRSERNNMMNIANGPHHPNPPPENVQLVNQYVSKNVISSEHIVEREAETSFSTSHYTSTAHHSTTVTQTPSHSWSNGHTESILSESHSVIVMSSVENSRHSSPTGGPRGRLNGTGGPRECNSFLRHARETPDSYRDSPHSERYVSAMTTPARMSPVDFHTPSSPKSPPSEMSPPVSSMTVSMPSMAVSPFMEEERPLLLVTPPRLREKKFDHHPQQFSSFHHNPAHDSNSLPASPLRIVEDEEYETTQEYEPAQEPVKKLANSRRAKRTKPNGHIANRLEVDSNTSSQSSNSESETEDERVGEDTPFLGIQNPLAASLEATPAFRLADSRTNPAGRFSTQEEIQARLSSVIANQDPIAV
row,Structure (SMILES),composite z-score
1,CC(c1ccccc1)C(O)C1C=CC2C(=O)N(c3ccccc3)C(=O)C2N1Nc1ccc(C#N)cc1 (stereo unspecified),1.91
2,O=C1c2ccccc2[C@@]2(Cc3ccccc3N(Cc3ccccc3)C2=O)[C@H](c2ccc(CO)cc2)N1Cc1ccccc1,-0.605
3,CC(C)CNC(=O)[C@@H]1c2ccccc2C(=O)N(CC23CC4CC(CC(C4)C2)C3)[C@H]1c1ccc(CO)cc1,0.792

# System: Neuregulin-1 EGF-like domain
# Experiment: binders of neuregulin-1 EGF-like domain, primary screen, biochemical, small-molecule microarray, 635 nm fluorescence (AID 1081);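 further: binding of the protein to compounds printed on small-molecule microarray slides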
# Conditions: small-molecule microarray binding, higher = more signal
row,Structure (SMILES),composite z-score
1,COCCOC(=O)N1C(=O)[C@@]2(c3cc(C#CCNC(N)=O)ccc31)[C@H](C(=O)NC[C@H](O)c1ccccc1)[C@H]1C(=O)O[C@H](c3ccccc3)[C@H](c3ccccc3)N1[C@@H]2c1ccc(OCCO)cc1,0.877
2,COC(=O)[C@@]1(Cc2ccc(F)cc2)[C@H]2c3cc(C(=O)N(C)C)n(CCn4cc([N+](=O)[O-])nc4C)c3C[C@H]2CN1C(=O)c1ccccc1,1.19
3,CN(C)CCCCNC(=O)[C@H]1C[C@H]2C(=O)N[C@@H](Cc3ccccc3)C(=O)N2[C@H]1c1cccc(OCCO)c1,0.606
4,CCCCN1CC=CC23O[C@@H]4/C=C\CCC(C)OC(=O)C4[C@H]2C(=O)N(C(C)CO)[C@@H]3C1=O (stereo partly specified),0.331
5,CCCCC(=C=CC[C@@H](O)c1cccc(OCCO)c1)CCO,0.345
6,CN1C=C(C(=O)OCCS(C)(=O)=O)C(C(=O)OCCS(C)(=O)=O)=CC(CCCO)=CC1c1ccc(CN2CCCC2)cc1 (stereo unspecified),1.35
7,C#CCN(C/C=C/c1ccccc1)[C@H](CO[Si](C)(C)C(C)(C)C)c1ccccc1,-0.497
8,O=C1O[C@H](c2ccccc2)[C@H](c2ccccc2)N2[C@H]1[C@@H](C(=O)N1CCN(c3ncccn3)CC1)[C@]1(C(=O)Nc3ccccc31)[C@H]2c1ccc(O)cc1,1.28
